Data: the supplement of paper PMC10681739

Assays:
ETS1 [1] = target: T1, ETS1 (UniProt P14921); test: ETS1 binding intensity (PBM fluorescence), ETS1 alone (arbitrary fluorescence units); higher = stronger binding; details: ETS1 concentration 1 nM; RUNX1 concentration 0 nM
T1 sequence: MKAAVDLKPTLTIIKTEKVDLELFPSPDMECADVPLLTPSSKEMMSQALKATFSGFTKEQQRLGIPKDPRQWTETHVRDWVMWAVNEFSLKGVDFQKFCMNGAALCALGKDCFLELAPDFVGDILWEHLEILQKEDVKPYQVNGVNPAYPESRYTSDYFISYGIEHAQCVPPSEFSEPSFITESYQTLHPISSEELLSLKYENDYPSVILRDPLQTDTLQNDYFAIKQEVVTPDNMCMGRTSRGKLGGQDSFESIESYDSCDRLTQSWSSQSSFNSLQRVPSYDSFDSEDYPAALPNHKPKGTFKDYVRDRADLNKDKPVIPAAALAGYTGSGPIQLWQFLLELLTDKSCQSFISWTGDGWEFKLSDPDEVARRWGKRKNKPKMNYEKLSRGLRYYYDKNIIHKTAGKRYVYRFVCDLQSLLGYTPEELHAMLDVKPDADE

ETS1 [2] = target: T1, ETS1; test: ETS1 binding intensity (PBM fluorescence) in presence of RUNX1, normalised to ETS1-only experiment (arbitrary fluorescence units); higher = stronger binding; details: ETS1 concentration 1 nM; RUNX1 concentration 25 nM
RUNX1 [3] = target: RUNX1 (UniProt Q01196); test: RUNX1 binding intensity (PBM fluorescence) in presence of ETS1, normalised to RUNX1-only experiment (arbitrary fluorescence units); higher = stronger binding; details: RUNX1 concentration 2 nM; ETS1 concentration 25 nM
RUNX1, sequence (Q01196 whole entry): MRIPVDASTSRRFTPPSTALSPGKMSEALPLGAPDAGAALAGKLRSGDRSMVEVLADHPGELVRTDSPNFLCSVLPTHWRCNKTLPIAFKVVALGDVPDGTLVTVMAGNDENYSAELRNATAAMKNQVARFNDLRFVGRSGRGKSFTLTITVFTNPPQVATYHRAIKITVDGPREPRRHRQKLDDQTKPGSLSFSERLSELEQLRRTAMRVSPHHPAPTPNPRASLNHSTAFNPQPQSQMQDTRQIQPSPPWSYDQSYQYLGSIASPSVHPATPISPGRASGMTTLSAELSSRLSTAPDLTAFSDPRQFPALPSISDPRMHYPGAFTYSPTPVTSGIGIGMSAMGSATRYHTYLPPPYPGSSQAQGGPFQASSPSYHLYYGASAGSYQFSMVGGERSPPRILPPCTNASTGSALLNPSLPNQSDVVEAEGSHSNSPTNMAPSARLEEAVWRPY
Description: (§1)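 Cooperative gcPBM on 36-bp genomic probes with neighbouring ETS1 and RUNX1 sites. Recombinant human RUNX1 (2 nM) was incubated alone or with ETS1 (25 nM) and detected with anti-RUNX1 antibody plus Alexa488 secondary. Values are medians over 4 replicate spots; the RUNX1+ETS1 data were normalised to the RUNX1-only data. The probes sit in constant array flanks that are not printed.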

RUNX1 [4] = target: RUNX1 (UniProt Q01196); test: RUNX1 binding intensity (PBM fluorescence), RUNX1 alone (arbitrary fluorescence units); higher = stronger binding; details: RUNX1 concentration 2 nM; ETS1 concentration 0 nM
Description: as §1
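Throughout, for RUNX1 binding intensity (PBM fluorescence) in presence of ETS1, normalised to RUNX1-only experiment: Full-length recombinant human ETS1 or RUNX1 bound to double-stranded 36-bp genomic probes on microarrays, detected by protein-specific primary antibody and Alexa488 secondary, spot fluorescence as median of four replicate spots.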
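Throughout, for RUNX1 binding intensity (PBM fluorescence), RUNX1 alone: Full-length recombinant human RUNX1 bound to double-stranded 36-bp genomic probes on a high-density microarray, scored as Alexa488 fluorescence per spot via anti-RUNX1 antibody, median of four replicate spots.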

Sequence	ETS1 binding intensity (ETS1 [1])	ETS1 binding intensity (ETS1 [2])	RUNX1 binding intensity (RUNX1 [3])	RUNX1 binding intensity (RUNX1 [4])
ATCTTGGCCCATATCCTGTGGTGTTCTGCTAGAGGT	768	843	1290	–
TGCGAGCACCCGGAAGCCGCTTGCGGGCTCCCGGAG	2840	5620	999	–
GGGAGGTCACATCCTGCCCGCGGTCTCAGAAAAGCT	821	989	2080	–
CCCTGAGCACTTCCCCGTAAGGCTGCGGTGCACGGG	337	460	844	–
GCTGAGGCCGGAAGAGGGTGGGGCCGCGGTGGCTAG	2170	3070	1260	–
TATGTGTTTTAGGCAGGATGTGGGTTTTAGTCTTTC	8060	36400	2200	–
CCCACCCAGGAAGCCGTCCTAACCACAACAGCCCTC	514	2580	6790	–
CTTACCTACAGTTCCGCTTGCTGTGGTTTCAGTTAC	403	843	2060	–
TTGGTCAGGATGTGGCTGAAGAAGCCACAAGAAAAA	796	943	1130	–
GTTCTCCTTCCTGTGCCGAGTGTGGTTTGCTATCAA	580	622	2400	–
GCCACTATTTCCTGCCTTCTGCGGCTGAGAGTCCCA	981	997	3520	–
GTTCATCCAGGAAACCCCAACCCAGTGCCGCAGTAT	538	464	1080	–
AGCCCCTACCACTTCCCCCCACAGCAGTTCTGAGAT	720	755	2250	–
CCCACTGATAAGACAGGATGTGGTAAAGAAGCCAGC	5700	22800	6790	–
CCGGGCTGCGGAAGGCGGGAATTCTGCGGTTCGCGG	405	1990	1720	–
GTGTGGAAGGAGGAAGCGAGAATGTGGTTACTTAGG	718	1890	1190	–
CCGCTGAGAACAGGATGTGGGTGTCAGGAGGTGAAG	4850	7410	1530	–
CCTGCCTTCCGTCTTCCAGGCAGAACCACAGAGAGG	432	481	1230	–
CAGCAAAAGGCAGGATGTGGTTAAAACTGTGCTCTG	4320	29000	17100	–
ATCAGTCAACTTCCCCCACTCCCTCCCACAAAGAAA	1010	979	1300	–
TTTTCTTTCCTAGGAAGTGGTTGCTGGGTTCTGAGG	785	721	872	–
GCACCCTTCCTGCTTCCCACAGTGTGGTATAAGAGG	412	475	1560	–

Sequence	ETS1 binding intensity (ETS1 [1])	ETS1 binding intensity (ETS1 [2])	RUNX1 binding intensity (RUNX1 [3])	RUNX1 binding intensity (RUNX1 [4])
AGCGTTGTCTTCCGGCCTCAACCACTCAGCGACCGG	14400	10600	1760	–
AGGACCTAACACTCAGGAAGTGGTCAACCTTGCTGC	2760	3710	1420	–
GTCGGAAGTGGCCGTGAGCCCAAGCCGCGGTCCCGG	480	486	951	–
GTAAGTAGGCCAGGAAGTGGTCACTGCAGCATGTGA	3740	4960	1440	–
GAGGCCCAGGATGTGGCTGGAGGCCTGTGGTGGGAC	630	1130	864	–
TTCTTCCGGCAACTGCTGCTGAGGCTGCGGTGGCGG	455	899	2050	–
CAAAGTGATGGGGGAAATGGTTGTGGTTTTGGGTGG	553	3760	1500	–
GAGTCTACAGCGGAAGCCACCACATGCCCCACCCCC	4820	5330	1200	–
AGAAGCTGCAGTCCCGGAAGCGGTTTTAGGGGGCCG	4220	10100	1310	–
AGTGGCTACCACTTCCTTCTCTTACCACAGTTCCTT	442	607	4520	–
CTCTAGAGGCTTCCTGCCCAACCACCAAGAAAAAGC	598	668	1180	–
TGACAGACCCGGAAATAAGAGGAGACCACACACTTG	1900	2660	1410	–
ACCCTGAAATTACCCGGATGTGGTCCCCGCGCGCGC	6470	8100	1930	–
GCTTACACTTCCTCCCTGAACCCCTGCGGTTTCACA	511	1960	10200	–
GAGGGACAGGATGCCGCCAGGAACCACAAGAGCTTC	–	–	1300	844
AACAGGCAAAGGACAGGATGTGGTGAGCGTCGGCCC	–	–	3040	774
GGCGACCAGCTCCGGAAAGCGCGGTGGGGACGCGCT	–	–	865	805
CAAGGAGGCTTCCTGCGTGGGGCCGCAGAGCGAGTC	–	–	869	658
AGCTTCCGAGTCTGTTGTGGAGTGGGAACCGCGACT	–	–	1020	724
CAGTTTATCCTGTGAGAGCCTTGTGGTTCCTACTAA	–	–	859	773
TATCGACAAAAGTTCCGGCCCGCGGTAGCGGAGGGA	–	–	970	879
